Test results reported in PubChem BioAssay AID686978 (National Center for Advancing Translational Sciences (NCATS), 2013).
Out of some 420,000 compounds screened, about 64,000 (15%) were called active. Roughly 27% stayed inconclusive and do not appear here. Calls follow the shape of the dose curve; as a rule, active = well fitted inhibition curve with a large enough effect; inconclusive = small, poorly fitted or top-dose-only effect; inactive = flat fitted curve, though single readings scatter. Not all results are given here.

Experiment: qHTS for Inhibitors of human tyrosyl-DNA phosphodiesterase 1 (TDP1): qHTS in cells in absence of CPT; also: nearly all actives have a fitted effect of over 55% in size
Conditions: DT40 Tdp1-/- hTDP1 cells, no CPT, ATP luminescence, 48 h; activity change, negative = growth inhibition: at 46.2 µM (top of the series)
In short: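 DT40 Tdp1-/-;hTDP1 cells, no CPT (DMSO vehicle only), 400 cells/well; compounds pin-transferred; ≥48 hr, 37 °C; CellTiter-Glo 30 min RT dark, luminescence read.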
% is scaled to controls: 0 for no effect and ±100 for the full control effect; potency is read from the fitted curve at half-maximal effect.

SMILES	activity change, negative = growth inhibition	Potency
COc1ccc(C2C(=O)N(C3CCCCC3)CC(=O)N2Cc2ccccc2Cl)cc1OC (stereo not drawn)	-3.49% (inactive)	
Cc1ccc(F)cc1NC(=O)c1ccc2c(c1)OCO2	-16.7% (inactive)	
C/C(=N\N)c1c(-c2ccccc2)c2cc(Br)ccc2[nH]c1=O	-4.4% (inactive)	
CCC(=O)c1cn(CCOc2ccccc2OC)c2ccccc12		23.1 µM (active)
O=S(=O)(NC1CCCCC1N1CCC(O)CC1)c1ccc(Cl)cc1 (stereo not drawn)	16.4% (inactive)	
O=C(NCN1CCN(CCO)CC1)c1cnccn1	-12.6% (inactive)	
COC(=O)c1ccc(CN2CCC(CO)(Cc3ccc(OC)cc3)CC2)cc1	-22.6% (inactive)	
NC(=NC(=O)c1ccccc1)C1=C(O)CCC1=O	10% (inactive)	
Cn1nc(-c2ccccc2)c2cc([N+](=O)[O-])ccc21	0.26% (inactive)	
O=C1/C(=C/c2cccs2)SC(=S)N1C1CCS(=O)(=O)C1 (stereo not drawn)		18.4 µM (active)
CN(C)S(=O)(=O)c1ccc(N/C=C(\[N+](=O)[O-])S(=O)(=O)c2ccccc2)cc1	-20.4% (inactive)	
C=C1c2cccc(OC)c2O[C@H](C(=O)OCC)[C@@H]1CCCCCC	-24.5% (inactive)	
CCOC(=O)c1c(NC(=O)NC(C)(C)C)sc2c1CCN(C)C2	-0.308% (inactive)	
Cc1ccc(S(=O)(=O)N(CCCN(C)C)Cc2ccc3c(c2)OCO3)cc1	-29.6% (inactive)	
Cc1cc(C)nc(NC2=NCC(=O)N2c2ccc(Cl)cc2)n1	-7.59% (inactive)	
Cc1csc(=NC(=O)c2ccccc2)n1CCO	-16.2% (inactive)	
O=[N+]([O-])c1cccc(Nc2c3ccccc3nc3ccccc23)c1		16.4 µM (active)
Nc1ncnc2c1ncn2[C@@H]1O[C@H](C(=O)NCC(F)(F)F)[C@@H](O)[C@H]1O	2.82% (inactive)	
COc1ccc(CNC(=O)COCc2cc(-c3cccs3)on2)cc1OC		23.1 µM (active)
C=CCC[C@H](Cc1ccc(F)cc1)C(=O)OC[C@@H](Cc1c[nH]c2ccccc12)NC(=O)[C@H](CC=C)CC(=O)N[C@H](CO)Cc1ccccc1		20.6 µM (active)
CCOc1ccc(OCC)c(NC(=O)C(NS(=O)(=O)c2ccc3c(c2)oc(=O)n3C)C(C)C)c1 (stereo not drawn)	-14.7% (inactive)	
C/C=N/NC(=O)CCCC(=O)N/N=C/C	7.5% (inactive)	
COCCCN1C(=O)C(=O)/C(=C(/O)c2ccc(S(=O)(=O)N3CCOCC3)cc2)C1c1ccc(F)cc1 (stereo not drawn)	17.4% (inactive)	
CC(C)(Oc1ccc(Cl)cc1)C(=O)OCC(=O)NCCc1ccc(S(N)(=O)=O)cc1	-6.13% (inactive)	

SMILES	activity change, negative = growth inhibition	Potency
N#CCSc1ccccc1NC(=O)CN1C(=O)NC(CCc2ccccc2)C1=O (stereo not drawn)	-11.9% (inactive)	
CC(=O)NC1=NC(=O)CS1	-2.82% (inactive)	
Cc1ccc(N(C(=O)CNC(=O)c2ccco2)C(C(=O)NC2CCCC2)c2ccncc2)cc1 (stereo not drawn)	-6.22% (inactive)	
Nc1ccccc1-c1nc2ccncc2[nH]1	5.85% (inactive)	
CC(=O)c1ccc(NC(=O)C2CC(=O)Nc3nc4ccccc4n32)cc1 (stereo not drawn)	-8.52% (inactive)	
CNc1cncc(-c2ccc(NS(C)(=O)=O)cc2)n1		4.11 µM (active)
COc1ccc(OC)c(C(=O)CSc2nnc(-c3cccs3)o2)c1	-23.3% (inactive)	
COc1ccc(C)cc1S(=O)(=O)NC1CCCCC1	-6.83% (inactive)	
CN(Cc1cccnc1)C(=O)c1cc(COc2ccc3ncccc3c2)on1		8.2 µM (active)
COc1cccc(CNc2nccn(-c3ccc(OC)c(OC)c3)c2=O)c1	-13.9% (inactive)	
CC(=O)Nc1cncc(-c2ccccc2CO)n1	0.247% (inactive)	
C=CCNC(=O)COC(=O)c1ccccc1C(=O)N(C)C1CCCCC1	9.03% (inactive)	
COc1cc2c(cc1OC)C(/C=C/c1ccco1)=NCC2		13 µM (active)
COC(=O)C1=C(C(=O)OC)C2(OC1c1ccc(Br)cc1)C(=O)c1ccccc1C2=O (stereo not drawn)	9.73% (inactive)	
COc1ccc(CN(C)C(=O)Cc2ccsc2)c(OC)c1OC	-6.23% (inactive)	
COc1ccc(C(=O)COC(=O)CN2C(=O)C3CC=CCC3C2=O)c(OC)c1 (stereo not drawn)	-1.18% (inactive)	
O=C(Nc1ccc(F)cc1)Nc1nnc([C@H]2C[C@H](O)[C@@H](CO)O2)s1	-21.8% (inactive)	
O=C(CCCn1c(=O)oc2ccccc21)Nc1cccnc1	-2.31% (inactive)	
O=C(Oc1ccc(C(=S)N2CCOCC2)cc1)c1ccc(F)cc1	-29.3% (inactive)	
Cc1ccc(C(=O)O/N=C(\N)c2ccccn2)cc1Cl	-22.4% (inactive)	
CSc1nnc2c(n1)OC(c1cn(C)c3ccccc13)N(C(C)=O)c1ccccc1-2 (stereo not drawn)	-3.8% (inactive)	
O=C1c2ccccc2C(=O)N1c1cccc2ccccc12	-3.87% (inactive)	
CCCCC(=O)OC1=CN(Cc2ccccc2)S(=O)(=O)c2ccccc21	-25.3% (inactive)	
Cc1cccc(N2CCN(C(=O)c3cnc(N4CCCC4)nc3C)CC2)c1C		20.6 µM (active)

SMILES	activity change, negative = growth inhibition	Potency
COC(=O)c1ccc(C(=O)OC)c(NC(=S)N2CCN(c3ccc(F)cc3)CC2)c1	-22.4% (inactive)	
CC(=O)NC1=NN(C(C)=O)C(C)(CCS(=O)(=O)c2ccc(Cl)c(Cl)c2)S1 (stereo not drawn)	-7.08% (inactive)	
CCC(C)c1ccccc1N1CC(C(=O)N2CCN(S(=O)(=O)c3ccc(F)cc3)CC2)CC1=O (stereo not drawn)	-24.6% (inactive)	
COc1cccc(NC(=O)c2nn(-c3ccc(OC)cc3OC)c(=O)c3ccccc23)c1	-1.05% (inactive)	
COc1ccc2[nH]c(C(=O)N3CCN(C)CC3)c(C)c2c1	4.91% (inactive)	
CN1C(=O)C2(OCCCO2)c2cc(Cl)ccc21	7.23% (inactive)	
CC1CCc2c(nc3ncnn3c2Nc2ccc(OC(F)(F)F)cc2)C1 (stereo not drawn)		20.6 µM (active)
CC(=O)NN1C(=O)c2ccccc2NC1c1ccccc1 (stereo not drawn)	2.25% (inactive)	
CCOC(=O)NC(=O)C(=CNc1cccc(OC)c1)C(=O)NC(=O)OCC	-8.39% (inactive)	
O=C1NC(CC(=O)N2CCC(n3c(C4CCC4)nc4cccnc43)CC2)c2ccccc21 (stereo not drawn)	-1.68% (inactive)	
COc1ccc([C@H]2CC(=O)C=C(/C=C/c3ccccc3)C2)cc1	-10.5% (inactive)	
COc1ccc(-c2cc(C(=O)NCCCN3CCOCC3)no2)cc1	-21.3% (inactive)	
Cc1nnsc1S(=O)(=O)Cc1ccccc1Cl	1.81% (inactive)	
CCc1cccc(C)c1NC(=O)COC(=O)Cc1ccsc1	-18.7% (inactive)	
O=C(COC(=O)C12CC3CC(CC(C3)C1)C2)NCc1ccco1	-3.59% (inactive)	
CC(C)CC(=O)N1CCN(Cc2ccccc2Br)CC1	-0.0212% (inactive)	
O=C1CC(=O)Nc2cc(S(=O)(=O)N3CCN(c4cccc(C(F)(F)F)c4)CC3)ccc2N1	9.11% (inactive)	
COc1cc(CC(=O)N2CCC(n3nccc3NC(=O)C3CC3)CC2)cc(OC)c1OC	1.12% (inactive)	
Cc1nc2ccccc2n1CC(O)c1ccccc1 (stereo not drawn)	-19.5% (inactive)	
CCNc1c(NS(=O)(=O)c2ccc(C3CCCCC3)cc2)c(=O)oc2ccccc12		16.4 µM (active)
NC(=O)C1CCN(C(=O)COc2ccc3c4c(c(=O)oc3c2)CCC4)CC1	3.58% (inactive)	
O=[N+]([O-])c1ccc(NC(=S)N2CCN(c3ccccn3)CC2)cc1		11.6 µM (active)
Cc1c(OC(C)C(=O)NCC2CCC(C(=O)O)CC2)ccc2c1oc(=O)c1ccccc12 (stereo not drawn)	-23.1% (inactive)	
COCCCNC(=O)c1c(F)c(F)c(F)c(F)c1F	12.3% (inactive)	

SMILES	activity change, negative = growth inhibition	Potency
Cc1sc2nc(CC(N)=O)[nH]c(=O)c2c1-c1ccccc1	1.96% (inactive)	
CC(Nc1ccc([N+](=O)[O-])cc1[N+](=O)[O-])c1ccccc1 (stereo not drawn)		20.6 µM (active)
Cc1ccc(-c2csc(NC(=O)c3cnccn3)n2)cc1C	-9.21% (inactive)	
COc1cccc(COC(=O)C2CCN(S(=O)(=O)c3ccc(Cl)cc3)CC2)c1OC	-25.1% (inactive)	
O=C(NCc1ccco1)C1CCCN1S(=O)(=O)c1ccccc1C(F)(F)F (stereo not drawn)	-18.2% (inactive)	
Cc1nn(-c2ccccc2)c(C)c1/C=N/NC(=O)CSc1nc2ccccc2c(=O)n1-c1ccccc1		18.4 µM (active)
CCN1CCN(c2ccc(/C=C/c3ccnc4ccccc34)cc2)CC1		17.8 µM (active)
COc1ccc(Cc2nnc(NS(=O)(=O)Cc3ccccc3)s2)cc1	6.02% (inactive)	
Cc1cccc(-c2c(NC(=O)c3ccco3)oc3ccc(Cl)cc3c2=O)c1		25.9 µM (active)
CCC1CCCCN1S(=O)(=O)Cc1ccccc1Cl (stereo not drawn)	-27.8% (inactive)	
CCSC1=NCCN1C(=O)c1ccc(S(=O)(=O)N(CC)CC)cc1	1.3% (inactive)	
N#CCc1ccc(NC(=O)c2ccccc2C(=O)Nc2ccc(CC#N)cc2)cc1	-5.04% (inactive)	
O=C(C1CC(=O)N(c2ccc(Br)cc2)C1)N1CCCC1 (stereo not drawn)	-3.38% (inactive)	
CCCc1nc2ccccc2c(=O)n1/N=C/c1ccc(O)c(O)c1		16.4 µM (active)
O=C(CNC(=O)Cc1ccccc1)NCC(=O)OCC(=O)c1ccccc1Cl	-18.5% (inactive)	
CCCN(c1ccc(C)cc1)c1nc(=O)c2cccnc2s1		18.4 µM (active)
O=C(Cc1ccc([N+](=O)[O-])cc1)NCCc1ccc2c(c1)OCO2	-29.4% (inactive)	
CC(C)(C)c1ccc(C(=O)NNC(=O)Cc2ccccc2)cc1	-23.1% (inactive)	
CCOC(=O)c1cc2c(ccn2C)n1CC(=O)N1CCC(C)CC1	-8.97% (inactive)	
COCCCn1c(SCc2cccc(OC)c2)nc2cc(OC)c(OC)cc2c1=N		16.4 µM (active)
Cc1cc(=O)n2nc(N3CCCC3C(=O)NCCCN3CC(C)CC(C)C3)sc2n1 (stereo not drawn)	-6.94% (inactive)	
